Assay outcomes: PubChem, National Center for Advancing Translational Sciences (NCATS)
Hits are enriched below; roughly 19% of the tested compounds scored in any of these assays.
TDP1 cell noCPT – qHTS for Inhibitors of human tyrosyl-DNA phosphodiesterase 1 (TDP1): qHTS in cells in absence of CPT | Potency, µM (titrated, usually from 46.2 µM), most hits filed as inhibitors | DT40 Tdp1-/- hTDP1 cells, no CPT, ATP luminescence, 48 h | 420,000 compounds, 15% hits; further: nearly all actives have a fitted effect of over 55% in size
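Chicken DT40 Tdp1-/- cells complemented with human TDP1, screened without camptothecin (DMSO vehicle only), 400 cells/well. Compounds pin-transferred, cells incubated at 37 °C for at least 48 hr. Growth read as ATP-dependent luminescence (CellTiter-Glo, 30 min at RT).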
HT1080-NT tox – qHTS for induction of synthetic lethality in tumor cells producing 2HG: qHTS for the HT-1080-NT fibrosarcoma cell line. HT-1080-NT fibrosarcoma viability, CellTiter-Glo ATP luminescence, 48 h. Potency, µM (titrated, usually from 46.1 µM), hits mostly cytotoxic. 360,000 compounds, 1.6% hits;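 further: NT is the 2HG producing partner of a matched IDH1 knockdown line; nearly all actives have a fitted effect of over 55% in size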
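Read-out is CellTiter-Glo luminescence after 10 minutes at room temperature, following 48 hours' compound treatment of HT-1080-NT cells (750 cells/well, RPMI, 5% FBS, 37 degrees C).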
IL1B secr inh – qHTS for Inhibitors of Inflammasome Signaling: IL-1-beta AlphaLISA Primary Screen; THP-1 LPS/ATP IL-1B secretion, AlphaLISA, 16 h; active compounds read low; activity change, % at 57.5 µM; AID 743279, 2014; 360,000 compounds, 4.7% hits; in the data active means activity change below about -50%; inconclusive means mostly about -30% to -49%
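THP-1 cells pretreated 1 hr with compounds (up to 57.5 uM final), then stimulated with LPS (250 ng/mL final) plus ATP (1.25 mM final); secreted IL-1B measured by AlphaLISA after 16 hr, decreased signal indicating inhibition.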
HT1080 IDH1KD tx – qHTS for induction of synthetic lethality in tumor cells producing 2HG: qHTS for the HT-1080-IDH1KD cell line. HT-1080 IDH1 knockdown viability, ATP luminescence, 48 h. Potency, µM (doses to about 46.1 µM), usual class: cytotoxic. 360,000 compounds, 2% hits
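In this qHTS, HT-1080 cells depleted of IDH1 are exposed for 48 h at 37 °C to compound titrations. Toxicity is scored from CellTiter-Glo luminescence, with DMSO as full viability and medium alone as none.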
DT40 TDP1 CPT – qHTS for Inhibitors of human tyrosyl-DNA phosphodiesterase 1 (TDP1): qHTS in cells in presence of CPT; AID 686979, 2013; Potency, µM (series often up to 46.2 µM), most hits filed as inhibitors; 420,000 compounds, 12% hits; chicken DT40 Tdp1-/-;hTDP1 cells + 20 nM CPT, ATP luminescence, 48 h; further: nearly all actives have a fitted effect of over 55% in size
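Chicken DT40 Tdp1-/- cells stably complemented with human TDP1 were seeded at 400 cells/well in medium containing 20 nM camptothecin, exposed to pin-transferred compounds, and grown at 37 °C for at least 48 hr. Viability was read as ATP luminescence.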
Numbers stand for hits; n = inactive; u = inconclusive; x = no result shown; [ ] = another dose, or the depositor's remark. Unless noted, the call rests on the fitted dose curve; in most records, active means well fitted curve in the direction sought with a large enough effect; inconclusive means small, poorly fitted or top-dose-only effect, or another doubt; inactive means no such curve, though single readings can be large; an effect the other way counts as inactive or inconclusive.

SMILES | TDP1 cell noCPT | HT1080-NT tox | IL1B secr inh | HT1080 IDH1KD tx | DT40 TDP1 CPT
COc1cccc(C2c3c(-c4ccccc4O)n[nH]c3C(=O)N2Cc2ccco2)c1 (stereo not given) | u | n | n | n | u
CCN(CC)C(=O)CSc1cn(CC(=O)N2CCCCCC2)c2ccccc12 | n | x | x | x | u
CCC(C)(C)c1ccc(OCCCC[n+]2cccc(C)c2C)c(C(C)(C)CC)c1 | 0.41µM | 15µM | -93 | 21µM | 0.52µM
O=C(Nc1nc(-c2ccccn2)cs1)c1ccc(-c2ccccc2F)o1 | 10µM | u | n | u | 5.8µM
Cc1ccc2nc(Cl)c3cc(C(=O)NCCCN4CCCC4)sc3c2c1 | 5.8µM | 18µM | n | u | 5.8µM
O=C(c1csnn1)N1CCC2(CCN(Cc3cc(C(F)(F)F)cc(C(F)(F)F)c3)CC2)CC1 | 23µM | x | x | x | u
Cc1cc(NC(=O)COc2ccccc2C)ccc1NC(=O)c1ccco1 | 16µM | n | n | n | 23µM
CC(=O)C1=C(O)C(=O)N(c2cccnc2)C1c1ccc(Cl)cc1 (stereo not given) | n | n | n | n | n
CC1CCC/C(=N\NC(=S)NCc2ccccc2)C1 (stereo not given) | n | n | n | n | n
Cc1[nH]nc2ncc(C(=O)c3cc(F)ccc3O)cc12 | u | n | n | n | u
CCCCn1nnnc1C(c1ccccc1)N1CCN(c2ccc(C(F)(F)F)cc2[N+](=O)[O-])CC1 (stereo not given) | 18.4µM | n | n | n | u
CC(C)(C)OC(=O)N1CCC(c2c(C(=O)NCC3CCN(C4CCCC4)C3)cnn2-c2ccc(F)cc2)CC1 (stereo not given) | u | n | u | n | u
Cc1nc(N2CCN(S(=O)(=O)c3ccccc3)CC2)c2cc(-c3ccccc3)sc2n1 | u | n | n | n | 15µM
CCOCCCn1c(=N)c(C(=O)NC(C)c2ccccc2)cc2c(=O)n3cccc(C)c3nc21 (stereo not given) | 16µM | x | x | x | 16µM
COc1ccc(OC)c2c(C)cc(NCCN3CCOCC3)nc12 | n | n | u | n | n
Cc1cc(OCc2cc(C(=O)N3CCCCCC3)no2)cc(C)c1Cl | u | n | n | n | 15µM
C/C1=C/CC(C)(C)/C=C/C/C(C)=C/CC1 | n | x | x | x | n
O=CC(=O)c1ccccc1 | 16µM | n | n | n | u
CCOc1ccccc1N1CCN(Cc2c(C)n(C)n(-c3ccccc3)c2=O)CC1 | n | n | n | n | n
Cc1ccc2oc(=O)c3cnn(CC(=O)N4CCN(c5ccccc5)CC4)c3c2c1 | 10.3µM | n | n | n | u
CCCCCCCCCCCCCCCC[n+]1ccc(/C=C/c2c(C)[nH]c3ccccc23)cc1 | 0.398µM | x | x | x | 1µM
O=C(Nc1cccc(F)c1)c1ccc2c(c1)OCO2 | u | n | n | n | u
COc1ccccc1CC(=O)N(CCC1=CCCCC1)c1c(N)n(Cc2ccccc2)c(=O)[nH]c1=O | n | n | n | n | n
O=C(NS(=O)(=O)c1ccccc1)c1cccc(Br)c1 | n | n | n | n | n
Cc1ccccc1Nc1nc(N)nc(COC(=O)CCNS(=O)(=O)c2ccccc2)n1 | n | n | n | n | n
CCCCNC(=O)C1c2ccccc2OCC(=O)N1CCOC (stereo not given) | n | n | n | n | n
CNc1nnc(-c2ccc(N(C)C)cc2)s1 | n | n | n | n | n
